Data published in PubChem BioAssay AID1159580 (chemical genetic matrix, 2015).
About 2,000 (36%) of roughly 5,500 compounds were called active. Roughly 18% stayed inconclusive and do not appear here. Rule as the data show it: active = normalized growth mostly below about 0.91 (no sharp cut-off); inconclusive = no clear call, values can overlap the other calls; inactive = mostly above about 0.92. This is one part of the list.

Assay: chemical genetic growth profiling, strain panel (AID 1159580);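 also: tested at 20 µM; growth read once vehicle control cultures reached saturation at 30 °C; 1 = growth at the plate median or of vehicle wells; lower values mean less growth of the strain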
Settings: growth OD

Measured: normalized growth

CC(CN(C)C)CN1c2ccccc2Sc2ccccc21 (configuration not stated)
inactive: S. cerevisiae deletion strains, locus YJR075W, strain HOC1, active compounds read low 0.986 | S. cerevisiae deletion strains, locus YKL009W, strain mrt4, active compounds read low 0.99 | S. cerevisiae deletion strains, locus YKL068W, active compounds read low 0.981 | S. cerevisiae deletion strains, locus YKL085W, strain MDH1 (second series), active compounds read low 1.01 | S. cerevisiae deletion strains, locus YKL085W, strain MDH1, active compounds read low 1.01 | S. cerevisiae deletion strains, locus YKL160W, strain elf1, active compounds read low 1.01 | S. cerevisiae deletion strains, locus YKL190W, strain CNB1, active compounds read low 0.999 | S. cerevisiae deletion strains, locus YKR001C, strain vps1, active compounds read low 0.991 | S. cerevisiae deletion strains, locus YKR026C, strain gcn3, active compounds read low 1.02 | S. cerevisiae deletion strains, locus YKR091W, strain srl3, active compounds read low 1.02 | S. cerevisiae deletion strains, locus YLL001W, strain dnm1, active compounds read low 1.02 | S. cerevisiae deletion strains, locus YLL026W, active compounds read low 1.02 | S. cerevisiae deletion strains, locus YLL041C, strain sdh2, active compounds read low 1.01 | S. cerevisiae deletion strains, locus YLR027C, strain aat2, active compounds read low 1.02 | S. cerevisiae deletion strains, locus YLR058C, strain SHM2, active compounds read low 0.985 | S. cerevisiae deletion strains, locus YLR102C, strain apc9, active compounds read low 0.993 | S. cerevisiae deletion strains, locus YLR113W, strain HOG1, active compounds read low 0.988 | S. cerevisiae deletion strains, locus YLR221C, strain rsa3, active compounds read low 1.02 | S. cerevisiae deletion strains, locus YLR258W, strain gsy2, active compounds read low 1.02 | S. cerevisiae deletion strains, locus YLR262C, strain YPT6 (second series), active compounds read low 1.1 | S. cerevisiae deletion strains, locus YLR268W, strain sec22, active compounds read low 0.918 | S. cerevisiae deletion strains, locus YLR320W, strain mms22, active compounds read low 1.01 | S. cerevisiae deletion strains, locus YLR330W, strain CHS5, active compounds read low 0.999 | S. cerevisiae deletion strains, locus YLR342W, strain FKS1 (second series), active compounds read low 0.888 | S. cerevisiae deletion strains, locus YLR342W, strain FKS1, active compounds read low 1.03 | S. cerevisiae deletion strains, locus YLR357W, strain rsc2, active compounds read low 1.04 | S. cerevisiae deletion strains, locus YLR370C, strain arc18, active compounds read low 1.02 | S. cerevisiae deletion strains, locus YLR371W, strain rom2, active compounds read low 0.994 | S. cerevisiae deletion strains, locus YLR384C, strain iki3, active compounds read low 1.02 | S. cerevisiae deletion strains, locus YLR418C, strain cdc73, active compounds read low 0.874 | S. cerevisiae deletion strains, locus YML016C, strain PPZ1, active compounds read low 0.992 | S. cerevisiae deletion strains, locus YML032C, strain rad52, active compounds read low 0.968 | S. cerevisiae deletion strains, locus YML120C, strain ndi1, active compounds read low 0.998 | S. cerevisiae deletion strains, locus YML124C, strain tub3, active compounds read low 0.995 | S. cerevisiae deletion strains, locus YMR058W, strain fet3, active compounds read low 1.01 | S. cerevisiae deletion strains, locus YMR078C, strain ctf18, active compounds read low 0.985 | S. cerevisiae deletion strains, locus YMR125W, strain sto1, active compounds read low 1.02 | S. cerevisiae deletion strains, locus YMR129W, active compounds read low 1.02 | S. cerevisiae deletion strains, locus YMR205C, strain PFK2, active compounds read low 1.03 | S. cerevisiae deletion strains, locus YMR223W, strain ubp8, active compounds read low 0.98 | S. cerevisiae deletion strains, locus YMR231W, strain pep5, active compounds read low 1.03 | S. cerevisiae deletion strains, locus YMR263W, strain SAP30, active compounds read low 0.978 | S. cerevisiae deletion strains, locus YMR307W, strain GAS1, active compounds read low 1.03 | S. cerevisiae deletion strains, locus YNL067W, strain RPL9B, active compounds read low 0.967 | S. cerevisiae deletion strains, locus YNL071W, strain lat1, active compounds read low 1.02 | S. cerevisiae deletion strains, locus YNL128W, strain TEP1, active compounds read low 0.988 | S. cerevisiae deletion strains, locus YNL153C, strain GIM3, active compounds read low 0.953 | S. cerevisiae deletion strains, locus YNL183C, strain NPR1, active compounds read low 0.948 | S. cerevisiae deletion strains, locus YNL209W, strain ssb2, active compounds read low 1.02 | S. cerevisiae deletion strains, locus YNL233W, strain BNI4, active compounds read low 0.969 | S. cerevisiae deletion strains, locus YNL248C, strain rpa49, active compounds read low 1.02 | S. cerevisiae deletion strains, locus YNL250W, strain rad50, active compounds read low 0.985 | S. cerevisiae deletion strains, locus YNL271C, strain bni1, active compounds read low 0.992 | S. cerevisiae deletion strains, locus YNL298W, strain CLA4, active compounds read low 0.991 | S. cerevisiae deletion strains, locus YNL307C, strain MCK1, active compounds read low 0.974 | S. cerevisiae deletion strains, locus YNL322C, strain KRE1 (second series), active compounds read low 1.04 | S. cerevisiae deletion strains, locus YNL322C, strain KRE1, active compounds read low 0.998 | S. cerevisiae deletion strains, locus YNR049C, strain mso1, active compounds read low 1.04 | S. cerevisiae deletion strains, locus YNR052C, strain pop2, active compounds read low 0.974 | S. cerevisiae deletion strains, locus YOL006C, strain TOP1, active compounds read low 0.922 | S. cerevisiae deletion strains, locus YOL012C, strain htz1 0.837 | S. cerevisiae deletion strains, locus YOL147C, strain pex11, active compounds read low 0.996 | S. cerevisiae deletion strains, locus YOR001W, strain rrp6, active compounds read low 1.01 | S. cerevisiae deletion strains, locus YOR061W, strain CKA2, active compounds read low 0.996 | S. cerevisiae deletion strains, locus YOR069W, strain VPS5, active compounds read low 0.984 | S. cerevisiae deletion strains, locus YOR070C, strain gyp1, active compounds read low 1.02 | S. cerevisiae deletion strains, locus YOR080W, strain dia2, active compounds read low 1.02 | S. cerevisiae deletion strains, locus YOR083W, strain WHI5, active compounds read low 0.987 | S. cerevisiae deletion strains, locus YOR106W, strain vam3, active compounds read low 1.05 | S. cerevisiae deletion strains, locus YOR136W, strain idh2, active compounds read low 0.987 | S. cerevisiae deletion strains, locus YOR144C, strain elg1, active compounds read low 0.993 | S. cerevisiae deletion strains, locus YOR184W, strain ser1, active compounds read low 1.02 | S. cerevisiae deletion strains, locus YOR231W, strain MKK1, active compounds read low 0.997 | S. cerevisiae deletion strains, locus YOR265W, strain rbl2, active compounds read low 1.03 | S. cerevisiae deletion strains, locus YOR270C, strain vph1, active compounds read low 1.08 | S. cerevisiae deletion strains, locus YOR290C, strain snf2, active compounds read low 1.02 | S. cerevisiae deletion strains, locus YOR316C, strain cot1, active compounds read low 0.992 | S. cerevisiae deletion strains, locus YPL051W, strain arl3, active compounds read low 0.996 | S. cerevisiae deletion strains, locus YPL055C, strain LGE1, active compounds read low 0.992 | S. cerevisiae deletion strains, locus YPL078C, strain atp4, active compounds read low 1.01 | S. cerevisiae deletion strains, locus YPL106C, strain sse1, active compounds read low 1.03 | S. cerevisiae deletion strains, locus YPL240C, strain hsp82, active compounds read low 0.997 | S. cerevisiae deletion strains, locus YPL241C, strain CIN2, active compounds read low 0.999 | S. cerevisiae deletion strains, locus YPL256C, strain CLN2, active compounds read low 0.99 | S. cerevisiae deletion strains, locus YPR119W, strain clb2, active compounds read low 0.997 | S. cerevisiae deletion strains, locus YPR141C, strain kar3, active compounds read low 0.983 | S. cerevisiae deletion strains, locus YPR163C, strain tif3, active compounds read low 0.966 | S. cerevisiae deletion strains, locus YPR167C, strain met16, active compounds read low 0.99 | S. cerevisiae deletion strains, strain wtn01, active compounds read low 0.968 | S. cerevisiae strains, strain wild type, active compounds read low 0.992
active: S. cerevisiae deletion strains, locus YLR039C, strain RIC1, active compounds read low 1.34 [resistant] | S. cerevisiae deletion strains, locus YLR262C, strain YPT6, active compounds read low 1.44 [resistant]
